IMPase Li cell = membrane-permeable IMPase blocker, potentiated with lithium. Potency, µM (doses to about 59.4 µM), inactives show at the highest dose activity, negative = IMPase inhibition, most hits filed as inhibitors. 210,000 compounds, 0.35% hits. AID 1457. CHO-M1 cells, IP1 TR-FRET (IP-One), carbachol + lithium;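 also: IP1 builds up when IMPase is blocked and the TR-FRET signal falls; plate controls were basal vehicle for no effect and high inhibitor control for full effect; nearly all actives have a fitted effect of over 50% in size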
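CHO cells stably expressing M1 receptor (2000/well, cultured 16–30 h) treated 30 min at 37C with compound plus low lithium. Cytosolic IP1 by TR-FRET (665/620 ratio and 620 channel) after 10 min lysis; AC50 by Hill fit.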
Sfp PPTase inh = inhibitors of Bacillus subtilis Sfp phosphopantetheinyl transferase; Biochemical Sfp PPTase activity, qHTS; Potency, µM, without a hit: largest response in the series, negative = inhibition, actives largely listed as inhibitors; Q9F4F7; 310,000 compounds, 3.5% hits;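 also: the enzyme is Sfp with the accession as filed and its product quenches rhodamine fluorescence; 0% = enzyme reaction without inhibitor and -100% = no enzyme wells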
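With Hepes-Na pH 7.6 buffer containing 10 mM MgCl2, Sfp (15 nM) modified BHQ-2-YbbR (12.5 uM) using rhodamine-CoA (5 uM). Two reads 30 minutes apart at 525/598 nm yielded each well's rate.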
KAT2A inh = GCN5L2 (KAT2A) acetyltransferase inhibition; 390,000 compounds, 0.21% hits; GCN5L2 HAT assay, ThioGlo1 CoA-SH fluorescence; Q92830; Potency, µM (series often up to 58.9 µM), without a hit: at the highest dose activity change, negative = inhibition, hits mostly inhibitors; also: % is scaled to controls: 0 for no effect and ±100 for the full control effect
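GCN5L2 (20 nM) in 50mM HEPES pH 7.5, 0.1mM EDTA, 0.01% Tween-20 preincubated 15 min with compounds at room temperature. Reaction started with H3(1-25) 75uM, acetyl-CoA 70uM, ThioGlo1 50uM; CoA-thiol fluorescence (Ex340/Em540) read at 0 and 20 min.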
Epigenetic derep = epigenetic control regulation, reporter derepression. 280,000 compounds, 0.2% hits. AID 1865. murine LDR cells, GFP reporter derepression, 30 h. Potency, µM (titrated, usually from 53.9 µM), inactives show top-dose GFP activation, hits mostly activators; also: % of control where 0% means no effect; nearly all actives have a fitted effect of over 60% in size
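GFP-positive cell count by laser-scanning cytometry (objects 20–120 um) after 30 h, 37 C compound exposure of murine LDR cells; reporter is CMV-GFP integrated at a silenced locus, inducible by HDAC or DNMT inhibitors.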
NPSR antag = antagonists of human neuropeptide S receptor cAMP signaling; CHO-NPSR cells, cAMP TR-FRET, antagonist mode; Potency, µM (top dose mostly 38.3 µM), without a hit: at the top dose activity change, negative = inhibition, most hits filed as inhibitors; 220,000 compounds, 1% hits; also: % is scaled to controls: 0 for no effect and ±100 for the full control effect; nearly all actives have a fitted effect of over 50% in size
Target sequence (Q6W5P4 whole entry, looked up): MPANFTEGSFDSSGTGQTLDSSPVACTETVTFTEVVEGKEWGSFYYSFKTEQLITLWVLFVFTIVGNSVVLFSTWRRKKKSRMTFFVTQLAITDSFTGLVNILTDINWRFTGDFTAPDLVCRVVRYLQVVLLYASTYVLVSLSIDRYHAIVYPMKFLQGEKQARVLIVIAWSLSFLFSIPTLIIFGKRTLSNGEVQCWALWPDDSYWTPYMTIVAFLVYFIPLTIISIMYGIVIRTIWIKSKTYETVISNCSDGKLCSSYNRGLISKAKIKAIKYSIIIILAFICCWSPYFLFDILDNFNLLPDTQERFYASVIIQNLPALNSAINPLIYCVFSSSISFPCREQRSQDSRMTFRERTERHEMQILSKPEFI
JMJD2E inh = JMJD2E (human) inhibition; B2RXH2; JMJD2E catalytic domain, FDH-coupled NADH fluorescence (FDH is formaldehyde dehydrogenase); Potency, µM (highest dose often 57.1 µM), without a hit: at the top dose activity change, negative = inhibition, usual class: inhibitors; 230,000 compounds, 1.6% hits; active = well fitted inhibition curve with a large enough effect, not every such curve was filed as active; inconclusive = small, poorly fitted or top-dose-only effect, or another doubt; inactive = no such curve, though single readings can be large or run the other way;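 also: 0% = wells with enzyme and -100% = buffer wells without enzyme; nearly all actives have a fitted effect of over 50% in size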
Target sequence (B2RXH2 1-337 limits assumed): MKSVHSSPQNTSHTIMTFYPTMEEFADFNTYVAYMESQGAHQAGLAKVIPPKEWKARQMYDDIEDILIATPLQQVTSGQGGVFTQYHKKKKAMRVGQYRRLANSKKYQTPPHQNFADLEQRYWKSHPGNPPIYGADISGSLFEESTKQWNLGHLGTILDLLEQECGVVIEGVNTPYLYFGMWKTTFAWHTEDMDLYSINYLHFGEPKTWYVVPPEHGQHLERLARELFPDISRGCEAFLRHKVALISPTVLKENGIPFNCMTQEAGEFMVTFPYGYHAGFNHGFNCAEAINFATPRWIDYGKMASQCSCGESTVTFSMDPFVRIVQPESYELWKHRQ
Numbers without * were called inactive; ! = a repeat was not active; [ ] = dose if it differs, or a comment. Sampled rows, rich in hits. Any-hit rate of the full collection: about 3.6%. Unless noted, calls follow the shape of the dose curve; as a rule, active = well fitted curve in the direction sought with a large enough effect; inconclusive = small, poorly fitted or top-dose-only effect, or another doubt; inactive = no such curve, though single readings can be large; an effect the other way counts as inactive or inconclusive. Potency is read from the fitted curve at half-maximal effect.

Results for O=[N+]([O-])c1ccc(-c2nc(Nc3ccc(O)cc3)c3ccccc3n2)cc1 ?
Sfp PPTase inh: 9%; KAT2A inh: -3%

Results for COc1ccccc1N1CCN(/N=C/C=C\c2ccco2)CC1 ?
IMPase Li cell: 7%[38.3 µM]; Sfp PPTase inh: 79µM*; KAT2A inh: 24%; Epigenetic derep: -1%; NPSR antag: -13%[46.1 µM]; JMJD2E inh: -4%

Results for C=CCOC(/C=C/c1ccccc1)C[Si](C)(C)C (stereo unspecified) ?
Sfp PPTase inh: -2%

Results for Cc1cccc(N2CCN(C(=O)c3ccc4c(c3)N(Cc3cccc(Cl)c3)C(=O)c3ccccc3S4=O)CC2C)c1 (stereo unspecified) ?
KAT2A inh: 1%; Epigenetic derep: -1%

How did Cc1oc2c(O)c(O)ccc2c(=O)c1-c1ccc(Cl)cc1 do in these assays?
Sfp PPTase inh: -18%; KAT2A inh: -6%

What do the screens show for `O=C(NC(=S)Nc1ncccn1)c1ccccc1Cl`?
IMPase Li cell: 1%; Sfp PPTase inh: 32µM*; KAT2A inh: 1%; Epigenetic derep: -2%; NPSR antag: 14%; JMJD2E inh: 4%

How did CCN(CC)Cc1c(O)ccc2c(C)c(CC(=O)OC)c(=O)oc12 do in these assays?
IMPase Li cell: 10µM*; Sfp PPTase inh: 11%; KAT2A inh: inconclusive; Epigenetic derep: 2%; NPSR antag: 10%[46.1 µM]; JMJD2E inh: inconclusive

Results for COc1ccc(CNc2ccnc(-c3c(C)noc3C)n2)c(OC)c1 ?
IMPase Li cell: -2%; Sfp PPTase inh: inconclusive; KAT2A inh: inconclusive

What do the screens show for `CCCCn1c2ccc(F)cc2c2nnc(SCCN3CCOCC3)nc21`?
Sfp PPTase inh: 56µM*; KAT2A inh: -22%

How did COC(=O)CCCC1=CC2=CC(=O)C(C)(OC(=O)c3cccs3)C(=O)C2=CN1C1CCCCC1 (stereo unspecified) do in these assays?
IMPase Li cell: -1%; Sfp PPTase inh: -4%; KAT2A inh: 31%; Epigenetic derep: 1%; NPSR antag: -26%; JMJD2E inh: inconclusive

What do the screens show for `COc1c(O)cc2c(c1O)C1OC(CO)C(O)C(O)C1OC2=O` (stereo unspecified)?
KAT2A inh: -20%

How did NC(=O)[C@@H]1[C@@H]2C(=O)N(c3ccc(F)cc3)C(=O)[C@@H]2[C@H]2C=Cc3ccccc3N21 do in these assays?
Sfp PPTase inh: 56µM*; KAT2A inh: -18%; Epigenetic derep: 4%; NPSR antag: -29%; JMJD2E inh: inconclusive

What do the screens show for `O=C(CCN1CCC(c2ccccc2)C1)c1ccc2c(c1)OCCO2` (stereo unspecified)?
IMPase Li cell: 38%[38.3 µM]; Sfp PPTase inh: 50µM*; KAT2A inh: -9%; Epigenetic derep: 3%; NPSR antag: -13%[46.1 µM]; JMJD2E inh: 18µM*

Results for Cn1nc(-c2ccccn2)nc2c(=O)n(C)c(=O)nc1-2 ?
Sfp PPTase inh: 50µM*; KAT2A inh: -5%; Epigenetic derep: inconclusive; NPSR antag: 2.5µM*; JMJD2E inh: 7.1µM*

Results for CCCCC/C=C\C/C=C\C/C=C\C/C=C\CCCC(=O)O[C@H](COCCCCCCCCCCCCCCCC)COP(=O)([O-])OCC[N+](C)(C)C ?
IMPase Li cell: -2%; Sfp PPTase inh: 21%; KAT2A inh: -11%; Epigenetic derep: 12%; JMJD2E inh: -24%

What do the screens show for `O=c1n(Cc2cc3c(cc2Cl)OCO3)c(=O)n2n1CC[C@H]1/C(=N\OC[C@@H](O)COCc3ccco3)[C@H]3O[C@@H]3[C@@H](O)[C@@H]12`?
Sfp PPTase inh: 18%; Epigenetic derep: 1%[10.1 µM]

Results for COc1cc(C2C3=C(CC(c4ccco4)CC3=O)Nc3ccccc3N2C(C)=O)cc(OC)c1OC (stereo unspecified) ?
IMPase Li cell: 11%[38.3 µM]; Sfp PPTase inh: 18µM*; KAT2A inh: -4%; Epigenetic derep: 0%; NPSR antag: -6%[46.1 µM]; JMJD2E inh: inconclusive

How did Cc1ccc(/C=C2\C(=O)NC(=O)N2C)o1 do in these assays?
Sfp PPTase inh: 40µM*; KAT2A inh: 0%

What do the screens show for `Nc1c(Cl)ncnc1N/N=C/c1ccnc2ccccc12`?
IMPase Li cell: 5%; Sfp PPTase inh: 35µM*; KAT2A inh: -2%; Epigenetic derep: -1%; NPSR antag: -4%; JMJD2E inh: -5%

Results for CCCN1CCCC(c2cccc(S(C)(=O)=O)c2)C1 (stereo unspecified) ?
Sfp PPTase inh: -16%; KAT2A inh: -22%

Results for CCOC(=O)c1c(C)oc2c1c(C=NCCO)c(O)c1ccccc12 ?
IMPase Li cell: 15%; Sfp PPTase inh: 50µM*; KAT2A inh: -5%; Epigenetic derep: -2%; NPSR antag: -13%; JMJD2E inh: 2%

Results for CCOC(=O)Nc1sc(=S)n(C)c1C ?
IMPase Li cell: 9%; Sfp PPTase inh: 16µM*; KAT2A inh: -3%; Epigenetic derep: inconclusive; NPSR antag: -4%[46.1 µM]; JMJD2E inh: -21%

How did COCc1cc(C)nc(OCC(=O)N/N=C/c2ccc(C)o2)c1C#N do in these assays?
IMPase Li cell: 15%; Sfp PPTase inh: 4µM*; KAT2A inh: 4%; Epigenetic derep: 1%; NPSR antag: 6%; JMJD2E inh: inconclusive

Results for c1ccc(Sc2cnc3ccccc3n2)cc1 ?
IMPase Li cell: 13µM*; Sfp PPTase inh: -7%; Epigenetic derep: -1%; NPSR antag: -7%[46.1 µM]; JMJD2E inh: -6%

How did O=C(Nc1ccc(N2CCOCC2)cc1)Nc1cnsn1 do in these assays?
IMPase Li cell: 11%; Sfp PPTase inh: 28µM*; KAT2A inh: -20%; Epigenetic derep: -1%; NPSR antag: -14%[46.1 µM]; JMJD2E inh: -9%

Results for CCCn1c(NC(=O)c2ccc(Br)cc2)nc2ccccc21 ?
IMPase Li cell: 28µM*; Sfp PPTase inh: 10%; KAT2A inh: -1%; Epigenetic derep: -3%; NPSR antag: inconclusive; JMJD2E inh: inconclusive

Results for Cc1cc(C)c2c(=O)n(CC(=O)NCCCN3CCOCC3)sc2n1 ?
IMPase Li cell: 24%[38.3 µM]; Sfp PPTase inh: 1.3µM*; KAT2A inh: 18µM*; Epigenetic derep: 0%; NPSR antag: -4%[46.1 µM]; JMJD2E inh: inconclusive

How did O=C1c2c(O)cccc2C(C2OC(CO)[C@@H](O)[C@H](O)[C@H]2O)c2cc(CO)cc(O)c21 (stereo partly specified) do in these assays?
KAT2A inh: -21%

What do the screens show for `O=C(O)c1cccc(-n2cccc2/C=C\[N+](=O)[O-])c1`?
IMPase Li cell: -1%; Sfp PPTase inh: -13%; KAT2A inh: inconclusive; Epigenetic derep: 2%; NPSR antag: 45%; JMJD2E inh: 14µM*
